Measured values: PubChem BioAssay (EPA / NIEHS)
Some structures have more than one record in an assay (separate samples or runs), and their calls can disagree. Calls of active or inactive are those of the source. The calls were made as follows: active = hit-call score of the fitted dose curve at least 0.9, where 1 is the maximum; inactive = score below 0.9.

What follows are molecules tested on Thrombomodulin, THBD (gene 7056) (assay: BSK_3C_Thrombomodulin: BioMAP Diversity Plus: 3C Assay for Thrombomodulin Biomarker Activity (AID 2283029)). Settings: primary human endothelial cells (HUVEC); actives raise or lower the signal.
Method: BSK_3C is a cell-based, multiplexed-readout assay that uses umbilical vein endothelium, a human vascular primary cell, with measurements taken at 24 hours after chemical dosing in a 96-well plate.BSK_3C_Thrombomodulin is an assay component measured in the BSK_3C assay. It measures Thrombomodulin antibody related to regulation of gene expression using ELISA technology.Data from the assay component BSK_3C_Thrombomodulin was analyzed into 1 assay endpoint. This assay endpoint, BSK_3C_Thrombomodulin, was analyzed with bidirectional fitting relative to DMSO as the negative control and baseline of activity. Using a type of binding reporter, gain or loss-of-signal activity can be used to understand changes in the signaling as they relate to the gene THBD. Furthermore, this assay endpoint can be referred to as a primary readout, because this assay has produced multiple assay endpoints where this one serves a signaling function. To generalize the intended target to other relatable targets, this assay endpoint is annotated to the gpcr intended target family, where the subfamily is rhodopsin-like receptor.
The levels of cell surface (or secreted, indicated by the prefix "s") biomarker endpoints were measured by ELISA. Overt cytotoxicity to cells in confluent adherent cultures (all systems other than the BT system) was assessed by measuring total protein levels using sulforhodamine B (SRB) staining in parallel cultures at the time of biomarker measurements, indicated as SRB endpoints. For proliferation assays for adherent cell types, individual cell types are cultured at sub-confluence and relative cell numbers quantified by SRB staining at time points optimized for each system (48 h: 3C and CASM3C systems; 72 h: BT and HDF3CGF systems; 96 h: SAg system). SRB was performed by staining cells with 0.1% SRB after fixation with 10% TCA and reading wells at 560 nm.Viability and proliferation of PBMC (T cells) was quantified by Alamar Blue reduction for the SAg and BT systems. For PBMC viability (referred to as PBMC Cytotoxicity within the assay endpoint names), cells were plated (75,000/well in a 96-well plate) and then chemical samples added for 1 h before addition of activators, SEB and TSST-1 (20 ng/mL final concentration each). Cells were incubated for 90 h. Then, Alamar Blue (20 uL/well) (Invitrogen, Cat DAL1100) was added for 6 h, and the plates were read with a fluorescence microplate reader at 546/580 nm (excitation/emission). For PBMC proliferation, cells were plated and activated as above but incubated for only 16 h prior to addition of Alamar Blue. Plates were read after 6 h.

AC50, active:
CCCCCc1ccc(O)cc1 11.7 µM
OCC(F)(F)C(F)(F)C(F)(F)C(F)(F)C(F)(F)C(F)(F)C(F)(F)C(F)(F)C(F)(F)C(F)(F)C(F)(F)F 0.423 µM
CCCCCCCCCCCC 36.5 µM
O=P(O)(O)CCC(F)(F)C(F)(F)C(F)(F)C(F)(F)C(F)(F)C(F)(F)F 22.7 µM
O=C(O)C(F)(F)OC(F)(F)C(F)(F)OC(F)(F)C(F)(F)OC(F)(F)C(F)(F)C(F)(F)C(F)(F)F 52 µM
C=COC(=O)C(C)(C)CCCCCC 20 µM

outcome, inactive:
O=C(CCCN1CCC(O)(c2ccc(Cl)cc2)CC1)c1ccc(F)cc1
O=C(NCc1ncc(C(F)(F)F)cc1Cl)c1c(Cl)cccc1Cl
CCCCc1oc2ccccc2c1C(=O)c1cc(I)c(OCCN(CC)CC)c(I)c1
CC1=NN(c2ccccc2)C(=O)C1
CC[N+](CC)(CC)Cc1ccccc1
C[C@]12CC[C@@H]3c4ccc(O)cc4CC[C@H]3[C@@H]1C[C@@H](O)[C@@H]2O
CCCCCCCCCCCCOS(=O)(=O)O
Cc1ccc(N=Nc2c(O)ccc3ccccc23)c(C)c1
O=C(NO)c1ccccc1
O=S(=O)(O)C(F)(F)C(F)(F)C(F)(F)C(F)(F)C(F)(F)C(F)(F)C(F)(F)C(F)(F)C(F)(F)C(F)(F)F
OCC(F)(F)C(F)(F)C(F)(F)C(F)(F)C(F)(F)C(F)(F)C(F)(F)C(F)(F)C(F)(F)C(F)(F)C(F)(F)F
CCCCCCCCCCCCCCCCCC[N+](C)(C)Cc1ccccc1
C=CC(=O)OCCC(F)(F)C(F)(F)C(F)(F)C(F)(F)C(F)(F)C(F)(F)C(F)(F)C(F)(F)F
CCCCCCCCCCCC
N=C(N)c1ccc(OCCCCCOc2ccc(C(=N)N)cc2)cc1
O=C1NS(=O)(=O)c2ccccc21
CCCCC=O
CCCCC(CC)C(=O)O (stereo not given)
Clc1ccc(Nc2nnc(Cc3ccncc3)c3ccccc23)cc1
CN(C)c1ccc(C(=C2C=CC(=[N+](C)C)C=C2)c2ccccc2)cc1
CN(C)CCOC(c1ccccc1)c1ccccc1
CC(=O)Nc1ccc(O)cc1
CN(CCO)S(=O)(=O)C(F)(F)C(F)(F)C(F)(F)C(F)(F)C(F)(F)C(F)(F)C(F)(F)C(F)(F)F
O=C(O)CCC(F)(F)C(F)(F)C(F)(F)C(F)(F)C(F)(F)C(F)(F)F
O=P(O)(O)CCC(F)(F)C(F)(F)C(F)(F)C(F)(F)C(F)(F)C(F)(F)F
COc1cc(OC)nc(NC(=O)NS(=O)(=O)Nc2ccccc2C(=O)N(C)C)n1
O=C(O)C(F)(F)OC(F)(F)C(F)(F)OC(F)(F)C(F)(F)OC(F)(F)C(F)(F)C(F)(F)C(F)(F)F
CCCCC(CC)C(=O)OCCOCCOCCOCCOC(=O)C(CC)CCCC (stereo not given)
O=C(c1ccccc1)c1ccccc1
O=C(CC(=O)C(F)(F)C(F)(F)C(F)(F)F)c1cccs1
C=CC(C)(CCC=C(C)C)OC(C)=O (stereo not given)
O=P(O)(O)CCC(F)(F)C(F)(F)C(F)(F)C(F)(F)C(F)(F)C(F)(F)C(F)(F)C(F)(F)F
CCC(C)c1ccccc1O (stereo not given)
OCC(CO)(CBr)CBr
